Assay results taken from PubChem BioAssay (NCATS).
Results filed as inconclusive are left out. Where a call stands in place of a potency, no number is given. A number with no mark means an inactive call. Active and inactive are the calls of the source. Calls come from the whole dose curve; as a rule, active = well fitted curve in the direction sought with a large enough effect; inconclusive = small, poorly fitted or top-dose-only effect, or another doubt; inactive = no such curve, though single readings can be large; an effect the other way counts as inactive or inconclusive.

assay: BET inhibitor-based combinations targeting novel dependencies in MECOM-rearranged (r) AML: UCSD-AML1 cell line (AID 2202235); conditions: UCSD-AML1 AML cells viability, CellTiter-Glo, 48 h; series mostly up to 46 µM; note: nearly all actives have a fitted effect of over 40% in size
How it was run: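 Cells at 500/well were exposed for 48 hr to MIPE v5.0 drugs as 11-point dose curves. Viability was read by CellTiter-Glo luminescence and normalized to DMSO and empty-well controls. Activity was expressed as AUC and per-cell-line Z-AUC.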
Potency is the fitted concentration of half-maximal effect.

SMILES | Potency
Cc1cc(C)cc(NC(=O)Cc2ccc(OC(C)(C)C(=O)O)cc2)c1 | inactive
OC(c1ccc(-c2ccc(CN3CCN(Cc4ccncc4)CC3)cc2)c(F)c1)(C(F)(F)F)C(F)(F)F | inactive
Cn1cncc1C(N)(c1ccc(Cl)cc1)c1ccc2c(c1)c(-c1cccc(Cl)c1)cc(=O)n2C (configuration not stated) | 0.372 µM (active)
CN(C)N(C)C(=O)[C@@]1(Cc2ccccc2)CCCN(C(=O)[C@@H](Cc2c[nH]c3ccccc23)NC(=O)C(C)(C)N)C1 | inactive
CC(C)(C)NC(=O)Nc1cccc(Nc2ncc(F)c(NC(C)(C)CO)n2)c1 | 3.72 µM (active)
CNC(=O)c1ccc(N2C(=S)N(c3cnc(C#N)c(C(F)(F)F)c3)C(=O)C23CCC3)cc1F | inactive
Cc1ccc2nc(NC(=O)CSc3nc4c(c(=O)n3-c3ccccc3)SCC4)sc2c1 | inactive
CC1(C)Cc2c(-c3ccccc3)c(-c3ccc(Cl)cc3)c(CC(=O)O)n2C1 | inactive
COc1cc2c(cc1OC)CN(CCc1ccc(NC(=O)c3cccc4c(=O)c5cccc(OC)c5[nH]c34)cc1)CC2 | inactive
CC(C)C(=O)Nc1ncc(-c2cc(C(F)F)nn2-c2c(Cl)cccc2Cl)s1 | inactive
O=C(NC[C@H](O)CN1CCc2ccccc2C1)c1cc(NC2COC2)ncn1 | inactive
Cn1cc(-c2ccc3nnc(C(F)(F)c4ccc5ncccc5c4)n3n2)cn1 | inactive
CCNCc1nc2c(N)nc3ccccc3c2n1CC(C)(C)O | inactive
COc1cccc(Nc2c(C(N)=O)cnc3c(C)cc(S(=O)(=O)c4cccc(C(=O)N(C)C)c4)cc23)c1 | inactive
C=Cc1cc(O)cc2nc(-c3ccc(O)c(F)c3)oc12 | inactive
CC1(C)CCC(c2ccc(Cl)cc2)=C(CN2CCN(c3ccc(C(=O)NS(=O)(=O)c4ccc(N[C@H](CCN5CCOCC5)CSc5ccccc5)c(S(=O)(=O)C(F)(F)F)c4)cc3)CC2)C1 | 1.05 µM (active)
CC(=O)N1CCN(CCOc2ccc(C3CCN(C4=Nn5c(nnc5C(F)(F)F)CC4)CC3)cc2)CC1 | inactive
CCN(c1cc(-c2ccc(CN3CCOCC3)cc2)cc(C(=O)NCc2c(C)cc(C)[nH]c2=O)c1C)C1CCOCC1 | inactive

assay: BET inhibitor-based combinations targeting novel dependencies in MECOM-rearranged (r) AML: AML-191 cell line (AID 2202236; note: nearly all actives have a fitted effect of over 35% in size); conditions: AML-191 viability, CellTiter-Glo luminescence, 48 h; series mostly up to 46 µM
How it was run: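 AML cell lines seeded at 500 cells/well, treated with 11-point dose curves for 48 h. Viability by CellTiter-Glo luminescence, normalised to DMSO and empty wells; activity expressed as AUC and per-cell-line Z-transformed AUC.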

SMILES | Potency | viability (% of control)
O=C(O)C[C@H](O)C[C@H](O)/C=C/c1c(C2CC2)nc2ccccc2c1-c1ccc(F)cc1 | 10.5 µM (active) | –
COc1cc2c(NC3CCN(CC4CCCCC4)CC3)nc(N3CCCN(C(C)C)CC3)nc2cc1OCCCN1CCCCC1 | 9.34 µM (active) | –
CC(C)N(CCCNC(=O)Nc1ccc(C(C)(C)C)cc1)C[C@H]1O[C@@H](n2ccc3c(N)ncnc32)[C@H](O)[C@@H]1O | inactive | –
Cc1cnc(Nc2cccc(CN3CCOCC3)c2)nc1Nc1cccc(S(=O)(=O)NC(C)(C)C)c1 | 1.66 µM (active) | –
C[C@@]1(c2cc(-c3cncnc3)c(F)cc2F)CCSC(N)=N1 | inactive | –
CCN(CCO)CCCC(C)Nc1ccnc2cc(Cl)ccc12 (configuration not stated) | – | 74.5% [at 5.12 µM]
CCCCOc1nc(N)c2c(n1)N(Cc1cccc(CN3CCCC3)c1)CC(=O)N2 | inactive | –
Nc1ncnc2c1c(-c1cccc(OCc3ccccc3)c1)cn2C1CC(CN2CCC2)C1 (configuration not stated) | 18.6 µM (active) | –
Cc1nc(C(=O)NCC(=O)O)c(O)c2ccc(Oc3ccccc3)cc12 | inactive | –
COc1cc(C)c(Sc2cnc(NC(=O)c3ccc(CNC(C)C(C)C)cc3)s2)cc1C(=O)N1CCN(C(C)=O)CC1 (configuration not stated) | 16.6 µM (active) | –
Cc1nnc(C(C)C)n1C1CC2CCC(C1)N2CCC(NC(=O)C1CCC(F)(F)CC1)c1ccccc1 (configuration not stated) | inactive | –
Cc1nn(C)c(COc2ccc(N3CCN(S(=O)(=O)N(C)C)CC3)cc2)c1-c1cccc2c(CCCOc3cccc4ccccc34)c(C(=O)O)n(CCN3CCOCC3)c12 | inactive | –
Cc1cc(C)cc(NC(=O)Cc2ccc(OC(C)(C)C(=O)O)cc2)c1 | inactive | –
OC(c1ccc(-c2ccc(CN3CCN(Cc4ccncc4)CC3)cc2)c(F)c1)(C(F)(F)F)C(F)(F)F | 9.34 µM (active) | –
Cn1cncc1C(N)(c1ccc(Cl)cc1)c1ccc2c(c1)c(-c1cccc(Cl)c1)cc(=O)n2C (configuration not stated) | 4.17 µM (active) | –
CN(C)N(C)C(=O)[C@@]1(Cc2ccccc2)CCCN(C(=O)[C@@H](Cc2c[nH]c3ccccc23)NC(=O)C(C)(C)N)C1 | inactive | –
CNC(=O)c1ccc(N2C(=S)N(c3cnc(C#N)c(C(F)(F)F)c3)C(=O)C23CCC3)cc1F | inactive | –
Cc1ccc2nc(NC(=O)CSc3nc4c(c(=O)n3-c3ccccc3)SCC4)sc2c1 | inactive | –
CC1(C)Cc2c(-c3ccccc3)c(-c3ccc(Cl)cc3)c(CC(=O)O)n2C1 | inactive | –
Cc1cc(Nc2ncnc3ccc(-c4ccc(CNCCS(C)(=O)=O)o4)cc23)ccc1Oc1ccn2ncnc2c1 | inactive | –
CCOc1cc2c(c(F)c1OCC)C(=N)N(CC(=O)c1cc(N3CCOCC3)c(OC)c(C(C)(C)C)c1)C2 | 16.6 µM (active) | –
COc1cc2c(cc1OC)CN(CCc1ccc(NC(=O)c3cccc4c(=O)c5cccc(OC)c5[nH]c34)cc1)CC2 | inactive | –
O=C(O)Cn1nnc(-c2cc(N3CCC(Oc4cc(F)ccc4Br)CC3)no2)n1 | inactive | –
O=C(NC[C@H](O)CN1CCc2ccccc2C1)c1cc(NC2COC2)ncn1 | inactive | –
COc1cccc(Nc2c(C(N)=O)cnc3c(C)cc(S(=O)(=O)c4cccc(C(=O)N(C)C)c4)cc23)c1 | 5.9 µM (active) | –
C[C@H]1Oc2cc(cnc2N)-c2c(nn(C)c2C#N)CN(C)C(=O)c2ccc(F)cc21 | 1.32 µM (active) | –
CC1(C)CCC(c2ccc(Cl)cc2)=C(CN2CCN(c3ccc(C(=O)NS(=O)(=O)c4ccc(N[C@H](CCN5CCOCC5)CSc5ccccc5)c(S(=O)(=O)C(F)(F)F)c4)cc3)CC2)C1 | 0.742 µM (active) | –
CC(=O)N1CCN(CCOc2ccc(C3CCN(C4=Nn5c(nnc5C(F)(F)F)CC4)CC3)cc2)CC1 | inactive | –
CCN(c1cc(-c2ccc(CN3CCOCC3)cc2)cc(C(=O)NCc2c(C)cc(C)[nH]c2=O)c1C)C1CCOCC1 | inactive | –
